Results: PubChem BioAssay (NCATS)
Records with an inconclusive call do not appear. Where a call stands in place of a potency, no number is given. The source made the active and inactive calls. Calls follow the shape of the full dose curve.

Experiment: Primary qHTS for inhibitors of MERS-S pseudo-typed particle cell entry (AID 1479149); also: nearly all actives have a fitted effect of over 60% in size
Settings: MERS-S pseudotyped particle entry, luciferase; series mostly up to 57.1 µM
Potency is read from the fitted curve at half-maximal effect.

Row | SMILES | Potency
1 | OC(CCN1CCCCC1)(c1ccccc1)C1CC2C=CC1C2 (stereo not given) | inactive
2 | CN(C)CCn1nnnc1SCC1=C(C(=O)O)N2C(=O)[C@@H](NC(=O)Cc3csc(N)n3)[C@H]2SC1 | inactive
3 | COc1cc(OC)cc(OC)c1 | inactive
4 | CC(C)(C)CC(=O)OCC(=O)[C@@]1(O)CC[C@H]2[C@@H]3CCC4=CC(=O)C=C[C@]4(C)[C@H]3[C@@H](O)C[C@@]21C | inactive
5 | CO/N=C(/C(=O)N[C@@H]1C(=O)N2C(C(=O)O)=C(Cn3nnc(C)n3)CS[C@H]12)c1csc(N)n1 | inactive
6 | O=C(O)CCc1nc(-c2ccccc2)c(-c2ccccc2)o1 | inactive
7 | O=[N+]([O-])c1nccn1CO[C@@H](CO)[C@H](O)CO | inactive
8 | CC(C)c1cc2c(cc1S(=O)(=O)O)[C@@]1(C)CCC[C@@](C)(C(=O)O)[C@@H]1CC2 | inactive
9 | CC1(C)[C@H](C(=O)O)N2C(=O)C[C@H]2S1(=O)=O | inactive
10 | O=C(CCCCCCCCC#CI)Oc1ccccc1 | inactive
11 | C[N+]1(CC2COC(c3ccccc3)(c3ccccc3)O2)CCCCC1 (stereo not given) | inactive
12 | C[C@H](N)C(=O)N[C@@H](C)C(=O)NC1[C@H]2CN(c3nc4c(cc3F)c(=O)c(C(=O)O)cn4-c3ccc(F)cc3F)C[C@@H]12 (stereo not given in full) | inactive
13 | CC(=O)OCC(=O)[C@@]1(O)CCC2C3CCC4=CC(=O)CC[C@]4(C)C3[C@@H](O)C[C@@]21C (stereo not given in full) | inactive
14 | Cc1cc(C(C)(C)C)c(O)c(C)c1CC1=NCCN1 | inactive
15 | CC(=O)Oc1c(C)c(C)c2c(c1C)CC[C@@](C)(CCC[C@H](C)CCC[C@H](C)CCCC(C)C)O2 | inactive
16 | CCN[C@H]1C[C@H](C)S(=O)(=O)c2sc(S(N)(=O)=O)cc21 | inactive
17 | Cc1cccc(N(C)C(=S)Oc2ccc3c(c2)C2CCC3C2)c1 (stereo not given) | inactive
18 | CC1(C)O[C@@H]2C[C@H]3[C@@H]4CCC5=CC(=O)CC[C@]5(C)[C@@]4(F)[C@@H](O)C[C@]3(C)[C@]2(C(=O)CCl)O1 | inactive
19 | CSc1ccc(C(=O)c2[nH]c(=O)[nH]c2C)cc1 | inactive
20 | O=C(O)/C=C/c1ccc(Cn2ccnc2)cc1 | inactive

Row | SMILES | Potency
21 | NC(=O)C1(N2CCCCC2)CCN(CCCC(=O)c2ccc(F)cc2)CC1 | inactive
22 | Cc1c(C)c2c(c(C)c1OC(=O)CCC(=O)OCCO)CC[C@@](C)(CCC[C@H](C)CCC[C@H](C)CCCC(C)C)O2 | inactive
23 | O=C(O)C(=O)Nc1cccc(-c2nn[nH]n2)c1 | inactive
24 | O=C1c2ccccc2C(=O)C1c1ccccc1 | inactive
25 | O=C(OCC(COC(=O)c1cccnc1)(COC(=O)c1cccnc1)COC(=O)c1cccnc1)c1cccnc1 | inactive
26 | C[C@]1(Cn2ccnn2)[C@H](C(=O)O)N2C(=O)C[C@H]2S1(=O)=O | inactive
27 | CC(C)NCC(O)COc1ccc(COCCOC(C)C)cc1 (stereo not given) | inactive
28 | Nc1ccc(C(=O)NCC(=O)O)cc1 | inactive
29 | N[C@@H](CSCCCO)C(=O)O | inactive
30 | CN(C)C(=S)SC(=S)N(C)C | 1000 nM (active)
31 | C=CC[N+]1([C@H]2C[C@H]3[C@@H]4CC[C@H]5C[C@H](OC(C)=O)[C@@H](N6CCCCC6)C[C@]5(C)[C@H]4CC[C@]3(C)[C@H]2OC(=O)CC)CCCCC1 | inactive
32 | CCCCC/C=C\C/C=C\CCCCCCCC(=O)NC(C)c1ccccc1 (stereo not given) | inactive
33 | Cc1ccc(O)cc1 | inactive
34 | CN1C(=O)CC(c2ccccc2)C1=O (stereo not given) | inactive
35 | O=C(O)CCC(=O)OC[C@@H](NC(=O)C(Cl)Cl)[C@H](O)c1ccc([N+](=O)[O-])cc1 | inactive
36 | CCCCC1(COC(=O)CCC(=O)O)C(=O)N(c2ccccc2)N(c2ccccc2)C1=O | inactive
37 | Cc1c(N(C)C)c(=O)n(-c2ccccc2)n1C | inactive
38 | Cc1cc(=O)oc2cc(O)ccc12 | inactive
39 | Nc1ccc(S(=O)(=O)Nc2cnc3ccccc3n2)cc1 | inactive
40 | C=CCCCCCCCCC(=O)O | inactive

Experiment: Primary qHTS for Vero E6 cytotoxicity: counterscreen for inhibitors of SARS-S pseudo-typed particle cell entry (AID 1479150)
Settings: cell viability; series mostly up to 57.1 µM

Row | SMILES | Potency
41 | OC(CCN1CCCCC1)(c1ccccc1)C1CC2C=CC1C2 (stereo not given) | inactive
42 | CN(C)CCn1nnnc1SCC1=C(C(=O)O)N2C(=O)[C@@H](NC(=O)Cc3csc(N)n3)[C@H]2SC1 | inactive
43 | COc1cc(OC)cc(OC)c1 | inactive
44 | CC(C)(C)CC(=O)OCC(=O)[C@@]1(O)CC[C@H]2[C@@H]3CCC4=CC(=O)C=C[C@]4(C)[C@H]3[C@@H](O)C[C@@]21C | inactive
45 | CO/N=C(/C(=O)N[C@@H]1C(=O)N2C(C(=O)O)=C(Cn3nnc(C)n3)CS[C@H]12)c1csc(N)n1 | inactive
46 | O=C(O)CCc1nc(-c2ccccc2)c(-c2ccccc2)o1 | inactive
47 | O=[N+]([O-])c1nccn1CO[C@@H](CO)[C@H](O)CO | inactive
48 | CC(C)c1cc2c(cc1S(=O)(=O)O)[C@@]1(C)CCC[C@@](C)(C(=O)O)[C@@H]1CC2 | inactive
49 | CC1(C)[C@H](C(=O)O)N2C(=O)C[C@H]2S1(=O)=O | inactive
50 | O=C(CCCCCCCCC#CI)Oc1ccccc1 | inactive
51 | C[N+]1(CC2COC(c3ccccc3)(c3ccccc3)O2)CCCCC1 (stereo not given) | inactive
52 | C[C@H](N)C(=O)N[C@@H](C)C(=O)NC1[C@H]2CN(c3nc4c(cc3F)c(=O)c(C(=O)O)cn4-c3ccc(F)cc3F)C[C@@H]12 (stereo not given in full) | inactive
53 | CC(=O)OCC(=O)[C@@]1(O)CCC2C3CCC4=CC(=O)CC[C@]4(C)C3[C@@H](O)C[C@@]21C (stereo not given in full) | inactive
54 | Cc1cc(C(C)(C)C)c(O)c(C)c1CC1=NCCN1 | inactive
55 | CC(=O)Oc1c(C)c(C)c2c(c1C)CC[C@@](C)(CCC[C@H](C)CCC[C@H](C)CCCC(C)C)O2 | inactive
56 | CCN[C@H]1C[C@H](C)S(=O)(=O)c2sc(S(N)(=O)=O)cc21 | inactive
57 | Cc1cccc(N(C)C(=S)Oc2ccc3c(c2)C2CCC3C2)c1 (stereo not given) | inactive
58 | CC1(C)O[C@@H]2C[C@H]3[C@@H]4CCC5=CC(=O)CC[C@]5(C)[C@@]4(F)[C@@H](O)C[C@]3(C)[C@]2(C(=O)CCl)O1 | inactive
59 | CSc1ccc(C(=O)c2[nH]c(=O)[nH]c2C)cc1 | inactive
60 | O=C(O)/C=C/c1ccc(Cn2ccnc2)cc1 | inactive

Row | SMILES | Potency
61 | NC(=O)C1(N2CCCCC2)CCN(CCCC(=O)c2ccc(F)cc2)CC1 | inactive
62 | Cc1c(C)c2c(c(C)c1OC(=O)CCC(=O)OCCO)CC[C@@](C)(CCC[C@H](C)CCC[C@H](C)CCCC(C)C)O2 | inactive
63 | O=C(O)C(=O)Nc1cccc(-c2nn[nH]n2)c1 | inactive
64 | O=C1c2ccccc2C(=O)C1c1ccccc1 | inactive
65 | O=C(OCC(COC(=O)c1cccnc1)(COC(=O)c1cccnc1)COC(=O)c1cccnc1)c1cccnc1 | inactive
66 | C[C@]1(Cn2ccnn2)[C@H](C(=O)O)N2C(=O)C[C@H]2S1(=O)=O | inactive
67 | CC(C)NCC(O)COc1ccc(COCCOC(C)C)cc1 (stereo not given) | inactive
68 | Nc1ccc(C(=O)NCC(=O)O)cc1 | inactive
69 | N[C@@H](CSCCCO)C(=O)O | inactive
70 | CN(C)C(=S)SC(=S)N(C)C | 2820 nM (active)
71 | C=CC[N+]1([C@H]2C[C@H]3[C@@H]4CC[C@H]5C[C@H](OC(C)=O)[C@@H](N6CCCCC6)C[C@]5(C)[C@H]4CC[C@]3(C)[C@H]2OC(=O)CC)CCCCC1 | inactive
72 | CCCCC/C=C\C/C=C\CCCCCCCC(=O)NC(C)c1ccccc1 (stereo not given) | inactive
73 | Cc1ccc(O)cc1 | inactive
74 | CN1C(=O)CC(c2ccccc2)C1=O (stereo not given) | inactive
75 | O=C(O)CCC(=O)OC[C@@H](NC(=O)C(Cl)Cl)[C@H](O)c1ccc([N+](=O)[O-])cc1 | inactive
76 | CCCCC1(COC(=O)CCC(=O)O)C(=O)N(c2ccccc2)N(c2ccccc2)C1=O | inactive
77 | Cc1c(N(C)C)c(=O)n(-c2ccccc2)n1C | inactive
78 | Cc1cc(=O)oc2cc(O)ccc12 | inactive
79 | Nc1ccc(S(=O)(=O)Nc2cnc3ccccc3n2)cc1 | inactive
80 | C=CCCCCCCCCC(=O)O | inactive
